Measured values: PubChem BioAssay (NCATS)
Results filed as inconclusive are left out. Active and inactive are the calls of the source. Calls follow the shape of the dose curve; as a rule, active = well fitted inhibition curve with a large enough effect; inconclusive = small, poorly fitted or top-dose-only effect; inactive = flat fitted curve, though single readings scatter.

Columns and labels:
Assay in all cases: Cytotoxic Profiling of Annotated Libraries Using Quantitative High-Throughput Screening (AID 1296008); also: nearly all actives have a fitted effect of over 60% in size
Conditions in all cases: Five cell lines viability, CellTiter-Glo ATP luminescence, 48-72 h; max response: hits give low values
CRL-7250 = normal cell line; tested on: CRL-7250
Outline: (§1)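 Compounds were pin-transferred onto cells and incubated 48 or 72 hr at 37 degree Celsius, 95% humidity. CellTiter-Glo was added, plates sat 10 min at room temperature, then ATP-coupled luminescence was imaged as the viability read-out.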

HEK293 = tested on: HEK293
Outline: as §1

HaCat = tested on: HaCat
Outline: as §1

KB-3-1 = tested on: KB-3-1
Outline: as §1

NIH3T3 = tested on: NIH3T3
Outline: as §1

Measured: max response
% is scaled to controls: 0 for no effect and ±100 for the full control effect.

C=C1C[C@]23C[C@H]1CC[C@H]2[C@@]12C=C[C@H](O)[C@@](C)(C(=O)O1)[C@H]2[C@@H]3C(=O)O
inactive: CRL-7250 -5.97% | HEK293 | HaCat | KB-3-1 | NIH3T3

C[C@@H]1O[C@@H](O[C@H]2[C@H](OC(C#N)c3ccc(O)cc3)O[C@H](CO)[C@@H](O)[C@@H]2O)[C@H](O)[C@H](O)[C@H]1O (stereo not given in full)
inactive: CRL-7250 -7.05% | HEK293 | HaCat | KB-3-1 | NIH3T3

COC(=O)C1C(c2ccc(O)cc2)C(C(=O)OC)C1c1ccc(O)cc1 (stereo not given)
inactive: CRL-7250 -3.45% | HEK293 | HaCat | KB-3-1 | NIH3T3

O=C(O[C@@H]1O[C@H](CO)[C@@H](O)[C@H](O)[C@H]1O)c1c(O)cc(O)cc1/C=C/c1ccccc1
inactive: CRL-7250 2.06% | HEK293 | HaCat | KB-3-1 | NIH3T3 3.61%

CC1(C)CC2C(O)C3=C(CC(C)(O)C2C1)C(=O)OC3O (stereo not given)
inactive: CRL-7250 -0.0685% | HEK293 | HaCat | KB-3-1 5.32% | NIH3T3

Nc1nonc1C(=Nc1ccc(F)c(Cl)c1)NO
inactive: CRL-7250 -22.8% | HEK293 | HaCat -3.71% | KB-3-1 | NIH3T3
